# Active and inactive are the calls of the source.
# How the values were obtained:
# [1] = test system: Human papillomavirus type 1a protein E7 (residues 44-93); assay: HPV1a E7 fragment binders on microarrays, primary screen, biochemical, small-molecule microarray, residues 44-93, 635 nm fluorescence (AID 1108); conditions: small-molecule microarray binding, fluorescence 635 nm; higher = more signal;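 further: E7 fragment applied at 1 µg/mL in TBST for 1 h at 4 C; score combines spot fluorescence with its signal to noise ratio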
# [2] = modulators of HCV replicon luciferase signal, primary screen, HCV replication inhibitor project, Huh7 cells, luciferase reporter (AID 1109); conditions: 48 h, higher = more signal;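 further: huh7 hepatoma cells harbouring a luciferase neomycin HCV replicon reporter; luciferase luminescence as measure of HCV replicon replication; test concentration not given here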
# [3] = target: Left-right determination factor 2 (Homo sapiens) (UniProt O00292); assay: LEFTY2 binders on small-molecule microarrays, primary screen, biochemical, small-molecule microarray, 635 nm fluorescence scan (AID 1110); conditions: LEFTY2 binding, higher = more signal
# [4] = target: Calmodulin-1 (Homo sapiens) (UniProt P0DP23); assay: CALM1 binders on microarrays, EGTA buffer, profiling panel, biochemical, small-molecule microarray, Cy5-labelled CALM1 (AID 1111); conditions: Cy5-CALM1 binding fluorescence, higher = more signal;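 further: labelled calmodulin applied in Tris saline Tween buffer holding calcium plus EGTA and DTT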
# [5] = target: Calmodulin-1 (Homo sapiens) (UniProt P0DP23); assay: calcium-bound CALM1 binders on microarrays, profiling panel, artefact control for SMM control-protein annotation, biochemical, small-molecule microarray, Cy5-labelled CALM1, plus calcium (AID 1112); conditions: Cy5-CALM1 binding fluorescence, higher = more signal;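 further: score merges spot fluorescence with signal to noise from triplicate slides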
# [6] = small-molecule microarray binders of probe aWnt5a, primary screen, biochemical, biotinylated probe, 635/667 nm fluorescence (AID 1113); conditions: higher = more signal;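 further: score merges 667 nm fluorescence intensity with signal-to-noise per printed feature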
# [7] = small-molecule microarray binders of probe aShh, primary screen, biochemical, biotinylated probe, 635/667 nm fluorescence (AID 1114); conditions: higher = more signal;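 further: probe is biotin-labelled aShh protein from a stem cell growth factor screen; measures binding of labelled protein to compounds printed on the slide; score merges feature fluorescence at 667 nm with signal-to-noise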
# [8] = small-molecule microarray binders of probe aNog, primary screen, biochemical, biotinylated probe, 635/667 nm fluorescence (AID 1115); conditions: higher = more signal;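 further: probe is biotinylated aNog protein used at 0.15 µg/mL for 1 h at 4 C; z-score combines 667 nm fluorescence of each spot with its signal to noise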
# [9] = target: Torsin-1A-interacting protein 1 (Homo sapiens) (UniProt Q5JTV8); assay: LAP1 binders from COS7 cell lysate, primary screen, small-molecule microarray, 635/667 nm fluorescence (AID 1116); conditions: COS7-hLAP1 lysate binding, 635 nm fluorescence, higher = more signal
# [10] = target: Alpha-bungarotoxin (Bungarus multicinctus) (UniProt P60615); assay: alpha-bungarotoxin binders on microarray, profiling panel, artefact control for SMM control protein annotation, biochemical, small-molecule microarray, Alexa647 label, 635/667 nm fluorescence (AID 1117); conditions: alpha-BTX-A647 binding fluorescence, higher = more signal
# Albumin (Bos taurus) = Albumin (Bos taurus) (UniProt P02769); assay: bovine serum albumin binders on microarray, profiling panel, artefact control for SMM control protein annotation, biochemical, small-molecule microarray, Alexa647 label, 635/667 nm fluorescence (AID 1118); conditions: BSA-A647 binding, fluorescence 635 nm, higher = more signal;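 further: score merges 667 nm emission intensity and signal-to-noise per printed compound spot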
# [11] = small-molecule microarray binders of probe aXIP, primary screen, biochemical, NeuroSMM set, 635/667 nm fluorescence (AID 1119); conditions: higher = more signal, called active from +8 up or from −8 down;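 further: probe is the protein aXip251-270 applied at 1 µg/mL to compound-printed slides; binding of probe to printed compounds measured as 667 nm fluorescence plus signal to noise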
# [12] = small-molecule binders of probe aNOTCH3, primary screen, biochemical, small-molecule microarray, 635/667 nm fluorescence (AID 1120); conditions: higher = more signal;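 further: probe is a biotin-tagged antibody raised against NOTCH3 rather than NOTCH3 protein; score merges spot fluorescence near 667 nm with spot signal to noise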
# [13] = small-molecule binders of probe aNOTCH2, primary screen, biochemical, small-molecule microarray, 635/667 nm fluorescence (AID 1121); conditions: higher = more signal;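 further: score merges feature fluorescence read at 667 nm with its signal to noise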
# [14] = target: Carbonic anhydrase 2 (Homo sapiens) (UniProt P00918); assay: CAII small-molecule binders, profiling panel, biochemical, small-molecule microarray, Alexa647-labelled CAII (AID 1122); conditions: CAII-A647 binding fluorescence, higher = more signal
# [15] = COS7 lysate on small-molecule microarray, probe aHis, 635 nm (AID 1123); conditions: COS7 cell lysate, fluorescence, higher = more signal;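 further: z-score combines 667nm fluorescence intensity with signal-to-noise per printed compound spot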
# [16] = compound binding in COS7 lysate, probe aLAP1, primary screen, cell lysate, small-molecule microarray (AID 1124); conditions: probe aLAP1, fluorescence, higher = more signal;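 further: lysate comes from COS7 cells expressing LAP1 and is applied at 0.3 µg/mL; score merges spot fluorescence near 667 nm with signal-to-noise over triplicate slides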
# Sam68 (KHDRBS1) = assay: Sam68 small-molecule binders, primary screen, biochemical, small-molecule microarray, 635 nm fluorescence (AID 1125); conditions: small-molecule microarray binding, higher = more signal;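 further: score merges 667 nm channel intensity with signal to noise over triplicate slides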
# [17] = test system: Chordin-like protein 2 (CHRDL2); assay: CHRDL2 small-molecule binders, primary screen, biochemical, small-molecule microarray, 635 nm fluorescence (AID 1126); conditions: small-molecule microarray binding, fluorescence 635 nm; higher = more signal;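 further: printed compound slides probed with Chrdl2 protein at 4 µg/mL for 1 h at 4 C; score merges 667 nm emission intensity with signal to noise over three replicate slides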
# [18] = target: Concanavalin-A (Canavalia ensiformis) (UniProt P02866); assay: ConA small-molecule binders, primary screen, artefact control for SMM control protein annotation, biochemical, small-molecule microarray, Alexa647 label, 635 nm (AID 1127); conditions: ConA-A647 binding fluorescence, higher = more signal;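 further: z combines 667 nm emission intensity with signal-to-noise across three replicate slides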
# Sequence of Concanavalin-A (Canavalia ensiformis) (P02866 whole entry, looked up): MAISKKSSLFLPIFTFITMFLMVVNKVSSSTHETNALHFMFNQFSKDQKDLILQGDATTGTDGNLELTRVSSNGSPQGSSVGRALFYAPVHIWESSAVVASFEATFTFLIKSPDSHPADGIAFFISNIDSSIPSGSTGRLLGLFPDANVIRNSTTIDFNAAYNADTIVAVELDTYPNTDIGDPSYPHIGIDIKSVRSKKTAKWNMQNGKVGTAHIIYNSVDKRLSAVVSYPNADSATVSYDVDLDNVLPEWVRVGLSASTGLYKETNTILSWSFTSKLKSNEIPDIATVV
# Sequence of Left-right determination factor 2 (Homo sapiens) (O00292 whole entry, looked up): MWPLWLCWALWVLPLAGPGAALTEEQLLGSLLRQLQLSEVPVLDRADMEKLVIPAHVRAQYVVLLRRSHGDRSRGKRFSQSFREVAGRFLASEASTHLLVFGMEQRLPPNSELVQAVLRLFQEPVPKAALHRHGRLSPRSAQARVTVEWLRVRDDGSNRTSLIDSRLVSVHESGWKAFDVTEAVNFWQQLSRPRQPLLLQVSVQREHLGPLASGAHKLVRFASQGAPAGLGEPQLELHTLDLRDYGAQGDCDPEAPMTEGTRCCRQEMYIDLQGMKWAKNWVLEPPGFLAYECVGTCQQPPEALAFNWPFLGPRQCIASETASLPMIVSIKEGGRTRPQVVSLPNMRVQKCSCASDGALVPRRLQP
# Sequence of Alpha-bungarotoxin (Bungarus multicinctus) (P60615 whole entry, looked up): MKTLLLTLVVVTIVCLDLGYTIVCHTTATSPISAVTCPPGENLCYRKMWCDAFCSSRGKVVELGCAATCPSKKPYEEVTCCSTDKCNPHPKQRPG
# Sequence of Torsin-1A-interacting protein 1 (Homo sapiens) (Q5JTV8 whole entry, looked up): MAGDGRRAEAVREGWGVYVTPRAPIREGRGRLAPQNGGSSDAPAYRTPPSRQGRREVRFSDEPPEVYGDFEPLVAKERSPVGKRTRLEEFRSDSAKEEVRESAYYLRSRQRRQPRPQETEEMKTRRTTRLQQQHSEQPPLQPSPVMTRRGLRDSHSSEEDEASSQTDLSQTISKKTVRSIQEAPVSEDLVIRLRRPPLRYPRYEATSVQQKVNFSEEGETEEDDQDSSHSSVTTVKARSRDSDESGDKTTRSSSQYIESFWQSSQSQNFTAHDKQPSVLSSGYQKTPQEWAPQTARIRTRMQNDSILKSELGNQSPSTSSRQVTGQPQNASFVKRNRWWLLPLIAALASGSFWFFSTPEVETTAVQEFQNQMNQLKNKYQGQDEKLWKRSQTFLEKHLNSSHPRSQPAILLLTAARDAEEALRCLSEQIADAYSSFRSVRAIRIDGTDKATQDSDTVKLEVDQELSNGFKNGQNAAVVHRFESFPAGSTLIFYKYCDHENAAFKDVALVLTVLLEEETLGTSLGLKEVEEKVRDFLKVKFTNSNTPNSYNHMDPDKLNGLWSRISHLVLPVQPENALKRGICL
# Sequence of Albumin (Bos taurus) (P02769 whole entry, looked up): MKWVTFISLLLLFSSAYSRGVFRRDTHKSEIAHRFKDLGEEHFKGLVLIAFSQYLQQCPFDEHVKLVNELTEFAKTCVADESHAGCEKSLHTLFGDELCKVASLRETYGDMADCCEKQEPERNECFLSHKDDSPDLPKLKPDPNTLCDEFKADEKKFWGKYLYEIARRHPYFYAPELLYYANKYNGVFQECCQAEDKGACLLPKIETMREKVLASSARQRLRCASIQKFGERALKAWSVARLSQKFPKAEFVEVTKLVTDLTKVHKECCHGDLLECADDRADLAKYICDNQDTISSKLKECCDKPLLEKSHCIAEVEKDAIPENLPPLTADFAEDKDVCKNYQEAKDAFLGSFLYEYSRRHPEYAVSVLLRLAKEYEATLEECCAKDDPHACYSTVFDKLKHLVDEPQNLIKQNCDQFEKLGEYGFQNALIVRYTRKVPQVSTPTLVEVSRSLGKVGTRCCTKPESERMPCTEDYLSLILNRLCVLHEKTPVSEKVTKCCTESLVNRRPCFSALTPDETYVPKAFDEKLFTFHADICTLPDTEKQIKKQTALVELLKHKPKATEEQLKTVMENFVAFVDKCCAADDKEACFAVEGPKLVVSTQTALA
Compound,composite z-score [1],z-score [2],composite z-score [3],composite z-score [4],composite z-score [5],composite z-score [6],composite z-score [7],composite z-score [8],composite z-score [9],composite z-score [10],composite z-score (Albumin (Bos taurus)),composite Z-score [11],composite z-score [12],composite z-score [13],composite z-score [14],composite z-score [15],composite z-score [16],composite z-score (Sam68 (KHDRBS1)),composite z-score [17],composite z-score [18]
CC(C)N1CC=CC23O[C@@H]4/C=C\CCCOC(=O)C4[C@H]2C(=O)N(CCCCCO)[C@@H]3C1=O (stereo not given in full),-1.46,0.0844,-1.86,-2.24,-0.226,-0.176,-0.179,0.0403,-1.04,-2.08,-1.71,-0.0102 (inactive),-0.448,-0.169,0.945,-0.0414,0.64,-1.74,-1.9,-1.26
Cc1ccc(N2C(=O)c3ccccc3[C@](C)(C(=O)O)[C@@H]2c2ccc(CO)cc2)nc1,-2.5,0.0767,-1.64,0.202,0.823,-0.304,0.608,-0.459,-0.415,-0.666,-1.29,-0.313 (inactive),-0.414,-0.228,0.289,-0.471,0.067,-1.17,-1.77,-1.14
COCCOC(=O)N1C(=O)[C@@]2(c3cc(C#CCNC(N)=O)ccc31)[C@H](c1ccc(OCCO)cc1)N1[C@H](c3ccccc3)[C@H](c3ccccc3)OC(=O)[C@H]1[C@@H]2C(=O)Nc1nc2ccccc2s1,0.376,-1.11,1.24,0.669,0.701,0.0136,0.187,0.402,0.114,1.37,-0.76,-0.0202 (inactive),-0.124,-0.126,0.277,0.447,0.338,0.289,0.903,0.915
CN1C(=O)C2C=CC(C(O)c3ccc(N(C)C)cc3)N(Nc3ccc([N+](=O)[O-])cc3[N+](=O)[O-])C2C1=O (stereo not given),0.501,-0.353,0.371,0.49,0.697,0.055,0.446,1.7,1,0.988,0.944,-0.399 (inactive),0.586,0.0683,0.729,2.72,1.4,1.21,0.556,0.884
COCCOC(=O)N1C(=O)[C@@]2(c3cc(C#CCNC(N)=O)ccc31)[C@H](c1ccccc1OCCO)N1[C@H](c3ccccc3)[C@H](c3ccccc3)OC(=O)[C@H]1[C@@H]2C(=O)NC[C@H](O)c1ccccc1,1.44,-1.1,0.391,1.07,0.527,-0.0239,0.0639,0.385,0.867,2.05,0.679,0.25 (inactive),0.163,-0.113,0.681,2.12,0.717,1.28,0.0781,1.08
CO[C@H]1COC(=O)[C@H](CCSC)NC(=O)CC=C[C@@H](C)COC(=O)[C@@H](OCc2ccccc2)C=C[C@@H]1C,-0.457,-0.704,1.23,-0.86,-1.6,-0.182,-0.1,-0.541,-0.0258,-0.414,-1.35,-0.273 (inactive),-0.0914,-0.102,-0.498,-0.345,-0.0638,0.51,1.51,-0.623
CC(=O)NCCCC[C@@H]1NC(=O)[C@H]2C[C@@H](C(=O)NCCCCCCN(C)C)[C@@H](c3cccc(OCCO)c3)N2C1=O,1.37,1.33,1.45,-1.81,-1.32,-0.0185,0.323,-0.0083,2.25,1.41,-1.13,3.25 (inactive),0.259,0.075,0.694,1.73,1.09,1.32,1.43,1.16
O=C1C2C=CC(C(O)C(c3ccccc3)c3ccccc3)N(Nc3ccc([N+](=O)[O-])cc3)C2C(=O)N1c1ccccc1 (stereo not given),1.46,-0.871,0.737,0.858,0.808,0.122,-0.0211,0.676,0.935,1.42,0.751,-0.214 (inactive),0.272,-0.115,0.733,3.13,0.953,1.33,0.0427,1.17
CCC1=C2CN(Cc3ccccc3Br)[C@@H]([C@@H](O)Cc3ccccc3)C2C=CCC1 (stereo not given in full),1.38,-2.97,0.473,0.417,-0.419,-0.148,-0.0709,-0.278,-0.131,0.616,0.714,1.22 (inactive),-0.0277,-0.123,0.366,1.01,-0.0566,1.3,0.611,0.646
COCCOC(=O)N1C(=O)[C@@]2(c3cc(C#CCNC(N)=O)ccc31)[C@H](C(=O)N1CCCCCCC1)[C@H]1C(=O)O[C@H](c3ccccc3)[C@H](c3ccccc3)N1[C@@H]2c1ccccc1OCCO,1.32,-2.1,1.09,0.886,0.632,0.193,0.46,0.878,0.845,0.48,0.328,1.01 (inactive),0.555,0.0231,0.171,0.963,0.417,1.14,0.573,1.08
CCCC[C@@H]1C[C@H]1[C@@H](NC(=O)c1cccs1)c1ccc(Cl)cc1,-0.416,-1.27,-1.19,0.27,0.696,0.0095,-0.0578,0.46,-0.939,-1.37,0.804,2.33 (inactive),-0.201,-0.0956,-0.346,1.08,-0.0875,-0.858,-1.66,-0.782

# Source: PubChem BioAssay
